Data from ChEMBL document CHEMBL3988442, “University of Dundee, Small-Polar-MMV Screening Library” (2021).
The whole screen tested about 69,000 compounds, of which about 950 (1.4%) showed an effect of 50% or more. This excerpt belongs to a sample that is enriched for strong results.

system: Mycobacterium tuberculosis; experiment: Cornell M. t heat shock assay; assay type: functional, organism-based; parameters: dose or concentration left out as unconfirmed; further: in the data most compounds retested in dose-response had high values

| SMILES | Percent Effect [%] |
| --- | --- |
| COc1ccc(CC(=O)NCC(O)c2sccc2C)cc1OC (stereo unspecified) | 0.2606 |
| CC(C)Cc1cc(C(=O)NCC2CCCN(Cc3ccco3)C2)on1 (stereo unspecified) | 16.01 |
| CN(C)c1nccc(N2CCO[C@H]3CN(Cc4nccn4C)C[C@H]32)n1.O=C(O)C(F)(F)F | -13.16 |
| CCCC(=O)N1CCCC(c2cc3cccnc3c(O)n2)C1 (stereo unspecified) | -27.54 |
| O=C(O)C(F)(F)F.O=C(c1ccco1)N1CCO[C@@H]2CN(CC3CC3)CC[C@@H]2C1 | -6.108 |
| Cc1nocc1C(=O)N1CCOC2(COCCN(C(C)C)C2)C1.O=C(O)C(F)(F)F (stereo unspecified) | 1.76 |
| Cc1nc2ccccc2nc1CN1CCCCC1Cn1cccn1 (stereo unspecified) | 5.148 |
| Cl.O=C(CCc1cccc(C2CCNCC2)n1)N1CCCCC1 | -1.304 |
| Cc1cc(C2CCCN(CC(=O)Nc3nc4c(s3)CCC4)C2)n[nH]1 (stereo unspecified) | 104 |
| CCN1C(=O)CC(N(C)Cc2nc3ccccc3c(=O)[nH]2)C1=O (stereo unspecified) | 16.93 |
| CCn1cc(NC(=O)CN2CCC(Oc3ccc(F)cc3)CC2)c(C)n1.Cl | -4.397 |
| COc1ccccc1CN(CCCn1ccnc1)CC1CCOC1.O=C(O)CC(O)(CC(=O)O)C(=O)O (stereo unspecified) | 0.5182 |
| Cc1cc(Nc2ccccn2)nc(C2CCCN(CCO)C2)n1.O=CO (stereo unspecified) | -14.49 |
| CCc1nc(C2CCCN2CCc2ccccn2)no1 (stereo unspecified) | 107.9 |
| Cc1cc(-c2cnc(NCc3cccnc3)nc2C(C)(C)C)on1 | 31.35 |
| CCc1cc(NC2CCN(S(C)(=O)=O)CC2)n2nc(C)c(C)c2n1 | 105.8 |
| COc1ccccc1NC(=O)N1CCCC1c1ccco1 (stereo unspecified) | 40.09 |
| Cc1ccc(N2CCCC(c3[nH]ncc3Cc3ccccc3)C2)nn1 (stereo unspecified) | 8.561 |
| O=C(NCc1ccccn1)[C@@]12CCO[C@@H]1CCN(c1ncccn1)C2 | 92.45 |
| Cc1cc(CN2CCC(CNC(=O)c3cnc(C)nc3C)C2)[nH]n1 (stereo unspecified) | -10.7 |
| CC(C)c1cnc(CNc2c(F)cccc2-n2cccn2)o1 | 8.854 |
| O=C(O)C(F)(F)F.O=C1NCC[C@]12CN(CC1CCOCC1)C[C@H]2c1ccccc1 | -6.347 |
| CN1CCN(C(=O)c2ccc3c(c2)nc(N2CCOCC2)n3C)CC1=O | 2.08 |

| SMILES | Percent Effect [%] |
| --- | --- |
| Cc1cccc(CN2CC[C@H]3[C@H]2CCN3Cc2cnn(C)c2)n1.O=C(O)C(F)(F)F.O=C(O)C(F)(F)F.O=C(O)C(F)(F)F | -12.06 |
| FC1(F)CCN(Cc2cccnc2)CC12CCN(c1ccccn1)C2.O=C(O)C(F)(F)F.O=C(O)C(F)(F)F.O=C(O)C(F)(F)F (stereo unspecified) | 8.031 |
| CN(CCC(O)c1ccccc1)Cc1nc(-c2ccccc2)no1 (stereo unspecified) | 28.98 |
| O=C1c2cnc(N3CCCC3)nc2CN1C1CCS(=O)(=O)C1 (stereo unspecified) | 9.039 |
| Cc1cnn(CC(C)NCc2nc(-c3ccsc3)oc2C)c1 (stereo unspecified) | 59.87 |
| Cc1nc(C)n(CC2CCCN2Cc2nc3ccccc3nc2C)n1 (stereo unspecified) | -3.804 |
| Cc1cc(C)cc(Nc2nc(C)cc(=O)n2CC(=O)NC(C)C)c1 | 5.735 |
| COc1cccc(-c2nc(CNCc3cccnc3)cs2)c1 | -18.41 |
| Cc1cc2c(=O)n3c(nc2s1)CCN(Cc1cnc(C)n1C)CC3.Cl | 0.614 |
| CC(c1cccc(-c2ncccc2C#N)c1)N(C)C (stereo unspecified) | 73.93 |
| CC(C)NC(=O)N1CCC2(CCC(=O)N2CCN(C)C)CC1.O=C(O)C(F)(F)F | -12.81 |
| CNC(=O)c1cccc(CNC(C)c2ccc(F)cc2N(C)C)c1 (stereo unspecified) | 101.5 |
| COCCn1ccc(=O)c(OCC(=O)Nc2ccc(Br)cc2)c1C | 17.79 |
| CCN1C(=O)CCC12CCCN(Cc1nccs1)CC2.O=C(O)C(F)(F)F (stereo unspecified) | -119 |
| CC(C)c1nc(CSc2nnc(C3CC3)n2CC(N)=O)no1 | -3.28 |
| Cc1ccc2nc(CN(C)Cc3n[nH]c4c3CCCCC4)[nH]c2c1C | 106.9 |
| O=C(CSCC1CC1)N1CCCC(c2nccn2Cc2ccncc2)C1 (stereo unspecified) | 27.98 |
| COc1ccc(NC(=O)Cn2nc(C)c(C(C)=O)c2C)cc1 | 105.6 |
| CC(C)CCN1CCc2cc(C(=O)N(C)C)c(NCC3CC3)nc2CC1.O=C(O)C(F)(F)F.O=C(O)C(F)(F)F | -33.33 |
| CC(=O)CN1CC2(CCNCC2)COc2ccccc2S1(=O)=O.O=C(O)C(F)(F)F | -27.15 |
| Cc1ccc(CN(CCCn2ccnc2)Cc2cnn(C)c2)s1.O=C(O)CC(O)(CC(=O)O)C(=O)O | -39.87 |
| CCn1ccnc1CN1CCN(c2cc(C)nc(C3CCCN3)c2)CC1.Cl (stereo unspecified) | -8.62 |
| COCCn1cnnc1CNc1cc(C)nc2c(C)c(C)nn12 | 44.3 |

| SMILES | Percent Effect [%] |
| --- | --- |
| Cc1nc(CN2C[C@@H]3CN(C(=O)c4ccnnc4)C[C@@H]3C2=O)cs1.O=C(O)C(F)(F)F | 0.6336 |
| O=C(NCCc1c[nH]c2ccccc12)C1CCC(Cn2cnnn2)CC1 (stereo unspecified) | 2.28 |
| COc1ncc(CN2CCCC(c3[nH]ncc3S(C)(=O)=O)C2)cn1 (stereo unspecified) | -20.65 |
| CCCc1nnc(N[C@H](C)c2ccc(OC)cc2)o1 | 32.03 |
| Fc1ccc(N2CCCN(c3ccc(Cn4ccnc4)cn3)CC2)cc1 | 107.2 |
| CC(C)Oc1cccc(CN2CCC(c3n[nH]c4ncccc34)CC2)c1 | -24.22 |
| Cc1noc(C)c1CNc1c(N2CCCC2)cccc1N1CCCC1 | 65.01 |
| CCc1nnc(CN(C)Cc2cccc(C(=O)Nc3ccnn3C)c2)o1 | 2.892 |
| c1ccc(CN2CCN(c3ccc4nncn4n3)CC2)nc1 | 6.511 |
| Cc1ccccc1C1CCN(CCn2cc(-c3cccc(O)c3)nn2)C1 (stereo unspecified) | 72.96 |
| CN(Cc1nccs1)c1nc(-c2ccccn2)nc2c1CCNCC2 | 47.94 |
| O=C(CN1CCCC(Cn2cncn2)C1)Nc1cccnc1 (stereo unspecified) | 9.071 |
| c1ccc2oc(CN3CCCC3c3noc(C4CC4)n3)nc2c1 (stereo unspecified) | 17.43 |
| CCn1nc(C)c(NC(=O)c2cc(NC(=O)C3CC3)n(C)n2)c1C | -24.03 |
| Cc1ccnc(NC(=O)C2(n3cnnn3)CCCCC2)c1 | -14.84 |
| Cc1cnccc1-c1cnn(CCNC(=O)c2ccccn2)c1C1CC1.Cl | 22.13 |
| Nc1cc(N2CCCC(COc3ccc(F)cc3)C2)nc(N)n1 (stereo unspecified) | 0.7864 |
| CC(C)CS(=O)(=O)N1C[C@H]2C[C@H](C(=O)N3CCCC3)[C@@H](C1)O2 | 18.86 |
| Cc1csc2c(N3CCNC(C(=O)Nc4ccc(F)cc4)C3)ncnc12 (stereo unspecified) | 27.39 |
| COCCn1cncc1CN1CCCC(C(=O)Cc2ccccc2)C1 (stereo unspecified) | 2.668 |
| O=C(NCC1CCOCC1)[C@H]1C[C@@H]2CCN(Cc3ccccc3)C[C@H]2O1.O=C(O)C(F)(F)F | -21.55 |
| Cc1cc(C)nc(N2CC=C[C@@H]2C(=O)NCc2ccc3c(c2)OCO3)n1.Cl | 15.24 |
| O=C(O)C(F)(F)F.O=C1CCCN1Cc1nnc2n1CCN(Cc1ccco1)CC2 | 8.62 |

| SMILES | Percent Effect [%] |
| --- | --- |
| CCCC(O)CN1CCC(=O)N(CCOC)Cc2cc3c(cc21)OCO3 (stereo unspecified) | 26.79 |
| CC(C)Cn1cc(C(=O)NC2CCS(=O)(=O)C2)c2ccccc2c1=O (stereo unspecified) | 1.323 |
| CC(C)c1nc(CSc2nnc(-c3cccs3)n2CC(N)=O)no1 | 87.51 |
| Cc1cccc(OCCCNC(=O)Cn2ccc(C)cc2=O)c1 | 9.396 |
| CCC(=O)N1CCC2(CC1)COCCN2Cc1ccc(F)cc1.O=C(O)C(F)(F)F | -30.34 |
| c1cnn(CCNCc2csc(-c3ccsc3)n2)c1 | 52.72 |
| CNc1oc(-c2ccc(OC)c(S(=O)(=O)N(C)C)c2)nc1C#N | 4.952 |
| Cc1cccc(CN2CCC3(CCN(c4ncccn4)C3)C2=O)c1 (stereo unspecified) | -17.59 |
| Cn1ccc(-c2cc(C(=O)N3CCCCC3)c3ccccn23)n1 | 2.688 |
| Nc1ncccc1CN1C[C@@H]2CC[C@H](C1)N(CC1CC1)C2=O | -11.72 |
| N#Cc1ccc(NC2CCN(c3ncccn3)CC2)cc1Cl | -23.07 |
| COc1ccc(CNC(Cn2cncn2)c2ccccc2)cc1C (stereo unspecified) | 7.595 |
| Cc1cc(N2CCC(CO)(CC3CCCCO3)CC2)nc2ccccc12 (stereo unspecified) | 3.069 |
| O=C(NCCc1cccnc1)c1nc2c(s1)CCCN2C(=O)C1CC1.O=C(O)C(F)(F)F | 31.31 |
| COCCN(CCc1ccccc1)Cc1nc2c(cnn2C)c(=O)[nH]1 | 50.74 |
| O=C(N[C@@H]1CN(Cc2ccccc2)C[C@@H]2CCCO[C@@H]21)C1CC1.O=C(O)C(F)(F)F | -8.331 |
| CCCc1nc(NCCc2ccccc2)c2c(n1)c(C)nn2CC | 91.68 |
| CCC/N=c1/c(NC(=O)NCCOC)c(O)oc2ccccc12 | -14.33 |
| COc1ccc(CNC(=O)Cn2ccc3sccc3c2=O)cc1 | -0.6252 |
| CN(Cc1cn2c(n1)CN(CC1CC1)CC2)Cc1ccco1.O=C(O)C(F)(F)F.O=C(O)C(F)(F)F | 9.036 |
| CNc1oc(-c2ccc(S(=O)(=O)N(C)C)o2)nc1C#N | -18.56 |
| COc1cccc2c(C)c(C(=O)N3CCNCC3C(N)=O)[nH]c12.Cl (stereo unspecified) | -6.521 |
